PubChem BioAssay AID1986 (Sanford-Burnham Center for Chemical Genomics, 2009)
Screen size: about 290,000 compounds; about 890 (0.31%) were called active. Cut-off read from the data, not from the text of the source: active = inhibition mostly above about 52% (no sharp cut-off); inactive = mostly below about 76%. The entries come from a sample that favours actives as a whole.

Experiment: cell-free HIV fusion peptide-binding blockers – biochemical, uHTS, fluorescence dequenching, primary screen (AID 1986)
Conditions: 30 min, stronger effect = higher value
[1] = measured here: repeat confirmation average inhibition, at 18.6 µM

| SMILES | inhibition (at 20 µM) | inhibition [1] |
| --- | --- | --- |
| OCC[n+]1ccc(/C=C/c2c[nH]c3ccccc23)cc1 | 53% (active) |  |
| Cn1nc(CC(=O)Nc2cccnc2N2CCOCC2)c2ccccc2c1=O | 0.1% (inactive) |  |
| O=C1NC(=S)S/C1=C/c1ccc(N2CCOCC2)o1 | 18.7% (inactive) |  |
| CC(C)NC(=O)/C(C#N)=C\c1ccc(N(C)C)c(Br)c1 | 0.3% (inactive) |  |
| CCOc1ccc(/C=C(\C)C(=O)c2c(C)cc(C)[nH]c2=O)cc1 | -0.3% (inactive) |  |
| Cn1c(=O)c2[nH]c(Nc3ccccc3)nc2n(C)c1=O | -0.7% (inactive) |  |
| Cc1ccc2nc(/C(C#N)=C/c3ccc(-c4ccccc4C(=O)O)o3)[nH]c2c1 | 94.3% (active) | 63.8% |
| Cc1ccc(N=C2NC(=O)/C(=C/c3cccn3C)S2)cc1C | 2.1% (inactive) |  |
| CCOc1cc(/C=C2/C(=O)NN(c3cccc(Cl)c3)C2=O)ccc1O | 31.4% (inactive) |  |
| COc1cccc2c1C(=O)C=C(C)C2=O | 2.7% (inactive) |  |
| COc1ccc(CNC(=O)[C@@H](NC(=O)C2CCN(C(=O)[C@@H](N)Cc3ccccc3)CC2)C(C)C)cc1 | -1.9% (inactive) |  |
| O=C(O)c1c2c(nc3ccccc13)/C(=C/c1ccc(O)cc1)CC2 | 77.1% (active) |  |
| COc1ccc(S(=O)(=O)/N=C2/NC(=O)/C(=C\c3ccco3)S2)cc1 | 60.8% (active) |  |
| CCOc1cc(CN2CCCC(N3CCc4ccccc4C3)C2)ccc1O (configuration not stated) | -0.5% (inactive) |  |
| CN(C)c1ccc(O)c2c1CC1CC3[C@@H](N(C)C)C(=O)C(C(N)=O)=C(O)[C@]3(O)C(=O)C1=C2O (some centres not stated) | 54% (inactive) | 4.9% |
| COc1nc2ccccc2nc1OC | 0.6% (inactive) |  |
| CCC(=O)OCc1cc2cccc(C)c2[nH]c1=O | -1.9% (inactive) |  |
| COc1ccc([C@@H]2[C@H]3CN(C(C)=O)CC=C3C(C#N)=C(N)C2(C#N)C#N)c2ccccc12 | -3.1% (inactive) |  |
| O=C(O)CCCN1C(=O)/C(=C/c2ccncc2)SC1=S | -0.7% (inactive) |  |
| CCC(=O)Nc1cccc(NC(=O)c2cccc([N+](=O)[O-])c2C)c1 | 1.2% (inactive) |  |
| COC(=O)c1sc2ncn(N)c(=O)c2c1C | -0.5% (inactive) |  |
| CCN(CC)c1ccc2cc(C(N)=O)c(=N)oc2c1 | 136% (inactive) |  |
| Clc1ccc(Cn2cc(/C=N/n3cnnc3)c3ccccc32)c(Cl)c1 | -3% (inactive) |  |
| Cc1cc(C)c(/C=N/n2c(C)cc(C)c(C#N)c2=O)c(C)c1 | -2.5% (inactive) |  |

| SMILES | inhibition (at 20 µM) | inhibition [1] |
| --- | --- | --- |
| O=C(O)C1Nc2c(O)cc(Cl)c([N+](=O)[O-])c2C2C=CCC12 (configuration not stated) | 66.8% (inactive) | 41% |
| Cc1ccc2c(c1)C1C=CCC1C(C(=O)O)N2 (configuration not stated) | 62.4% (active) |  |
| CC(=O)N1CCC(=O)Nc2ccc([N+](=O)[O-])cc21 | -0.3% (inactive) |  |
| O=C(N/N=C/c1ccc(-c2ccc(Cl)c(C(=O)O)c2)o1)c1cc2c(ccc3ccccc32)o1 | 50.3% (active) |  |
| COc1ccc(/C=C2\C(=O)NCC(=O)N2C)cc1 | -3.1% (inactive) |  |
| CN(C(=O)c1ccc(S(=O)(=O)N(C)C)cc1)c1ccc2ccccc2c1 | -2% (inactive) |  |
| CCC1(C)Cc2c(sc(NC(=S)NC(=O)c3ccccc3)c2C#N)CO1 (configuration not stated) | -2.1% (inactive) |  |
| O=C(Nc1ccc(F)cc1)c1oc2ccccc2c1NC(=O)C1CC1 | -0.2% (inactive) |  |
| N#C/C(=C\c1ccc(-c2cccc(C(F)(F)F)c2)o1)C(=O)Nn1cnnc1 | 49.6% (inactive) |  |
| S=c1[nH]nc(-c2ccco2)n1/N=C/C=C/c1ccco1 | 65.9% (active) |  |
| Oc1c(Cl)cc(Cl)cc1C=Nc1ccc(N2CCOCC2)cc1 | 1.6% (inactive) |  |
| NC(=O)c1c(NC(=O)c2ccccc2F)sc2c1CCCC2 | -0.3% (inactive) |  |
| CC(=O)N1CC=C2C(C#N)=C(N)C(C#N)(C#N)[C@H](c3ccoc3)[C@H]2C1 | 29% (inactive) |  |
| COc1ccc(/C=C2\C(=O)NC(=S)N2C(=O)c2ccc(C)cc2)cc1 | 63.6% (active) |  |
| Cn1cc(/C=N/NC(=O)c2cc3cc(Br)ccc3o2)c2ccccc21 | 4.4% (inactive) |  |
| O=S(=O)(O)c1cccc2c(N=Nc3ccc(O)c4ncccc34)cccc12 | 64.9% (active) |  |
| COc1ccc(Cl)cc1Nc1nc(C)nc2c1nnn2Cc1ccccc1 | -1% (inactive) |  |
| CC1=N/C(=C/c2ccco2)C(=O)O1 | 41.7% (inactive) |  |
| O=C(/C=C/c1ccc([N+](=O)[O-])cc1)Nc1cccc(C(=O)Nc2ccccc2C(=O)O)c1 | 54.1% (active) |  |
| O=C(NC(Cc1ccccc1)C(=O)O)/C(=C\c1ccc(F)cc1)NC(=O)c1ccccc1 (configuration not stated) | 12.8% (inactive) |  |
| O=c1c(/C=N/Nc2ccccc2)c(Sc2nnnn2-c2ccccc2)nc2ccccn12 | 96.2% (active) |  |
| Cc1ccc(C2C3CN(C(C)C)CC=C3C(C#N)=C(N)C2(C#N)C#N)cc1 (configuration not stated) | 87.6% (active) |  |
| COC(=O)c1nnn(-c2ccccc2)c1N | -4.4% (inactive) |  |
| O=C1S/C(=C/c2ccccc2)C(=O)N1CC(O)Cn1c2ccccc2c2ccccc21 (configuration not stated) | -0.1% (inactive) |  |

| SMILES | inhibition (at 20 µM) | inhibition [1] |
| --- | --- | --- |
| Cc1cc2oc(=O)cc(-c3cc4ccccc4o3)c2cc1O | 21% (inactive) |  |
| Cc1cc2c(cc1S(=O)(=O)N(C)Cc1ccccc1)OCC(=O)N2 | -2% (inactive) |  |
| CC(C)C[C@@H](COc1ccccc1)N1CCN(C)CCC1=O | 1.1% (inactive) |  |
| Nc1nnc(CC(=O)N/N=C\c2cc([N+](=O)[O-])ccc2O)s1 | 15.7% (inactive) |  |
| CC(C)(C)C(=O)Nc1ccc(C(=O)Nc2cccc(Oc3ccc(C(=O)O)c(C(=O)O)c3)c2)cc1 | 37.8% (inactive) |  |
| Nc1c(C(=O)Nc2ccccc2)sc2nc3c(c(-c4ccco4)c12)CCC3 | -1.5% (inactive) |  |
| COc1cc(CNCCc2ccc(S(N)(=O)=O)cc2)ccc1OCC(=O)NC(C)(C)C | -0.7% (inactive) |  |
| Cc1ccn2c(Nc3ccccc3)c(-c3ccccn3)nc2c1 | -2.6% (inactive) |  |
| CCOc1ccc(C2C(C(=O)c3ccc(C)o3)=C(O)C(=O)N2Cc2cccnc2)cc1 (configuration not stated) | -3.1% (inactive) |  |
| O=c1[nH]c(C2CCN(S(=O)(=O)c3ccc(S(=O)(=O)NC4CC4)cc3)CC2)nc2c1nnn2Cc1ccccc1 | -0.4% (inactive) |  |
| CC(C)N(C(=O)Cn1cc(S(=O)(=O)CC(=O)NC2CCCCC2)c2ccccc21)C(C)C | -0.7% (inactive) |  |
| CCCN(CCC)c1nc2c(C)cccn2c(=O)c1/C=C1/SC(=S)N(Cc2ccco2)C1=O | 49.5% (inactive) |  |
| COc1ccc(CCn2c(=N)c(S(=O)(=O)c3ccc(Cl)cc3)cc3c(=O)n4ccccc4nc32)cc1 | 195% (inactive) |  |
| Cc1ccc(S(=O)(=O)N2CCC(=O)N(CCOC(=O)Nc3cc(C)cc(C)c3)CC2)cc1 | -2% (inactive) |  |
| COc1ccc(C(=O)/C(C#N)=N/Nc2cccc([N+](=O)[O-])c2)cc1 | 20.6% (inactive) |  |
| COc1cc(-c2cc(=O)c3ccccc3o2)ccc1O | -1.9% (inactive) |  |
| COc1ccc(-c2csc(NC(=O)c3ccccc3S(C)(=O)=O)n2)cc1 | 0.4% (inactive) |  |
| CCc1c(-c2ccccc2)nc2sc3c(c2c1N)CCCC3 | 0.7% (inactive) |  |
| Cc1nnsc1-c1nc2ccccc2[nH]1 | -1.6% (inactive) |  |
| COc1ccc(/C=C2\OC(=S)N(C)C2=O)cc1 | -1.3% (inactive) |  |
| Cc1ccc(-n2c3c(cc(C(=O)NC4CCSC4=O)c2=O)C(=O)CCC3)cc1 (configuration not stated) | -1.5% (inactive) |  |
| COc1cc(OC)c(OC)cc1CN1CCN(C(=O)CC(C)C)CC1 | -0.6% (inactive) |  |
| CCCn1nc([N+](=O)[O-])c(C(C#N)c2nc3ccccc3s2)c(Cl)c1=O (configuration not stated) | 52.4% (inactive) | 39.3% |
| CCOC(=O)c1ccc(N=C2SC(C(=O)NC)CC(=O)N2Cc2ccc(F)cc2)cc1 (configuration not stated) | 0.9% (inactive) |  |

| SMILES | inhibition (at 20 µM) | inhibition [1] |
| --- | --- | --- |
| CN(C)c1ccc(/C=C2\SC(N3CCCCC3)=NC2=O)cc1 | 74.1% (active) | 50.6% |
| COC/C=C/C1=CC2=CC(=O)C(C)(OC(=O)c3ccco3)C(=O)C2=CO1 (configuration not stated) | 51% (active) |  |
| O=S(=O)([N-]c1nc2ccccc2nc1-[n+]1ccccc1)c1ccccc1 | 9.8% (inactive) |  |
| CCSC1=NSC2=NC(=O)/C(=C\c3coc4ccccc4c3=O)C(=N)N12 | 89.7% (active) |  |
| CCOc1ccc(N(C)C(=O)CCc2nnc3ccc(N4CCC5(CC4)OCCO5)nn23)cc1 | 0.1% (inactive) |  |
| CC(C)C1Nc2ccc(C(=O)O)cc2C2C=CCC21 (configuration not stated) | 50.1% (active) |  |
| Cc1ccc(C)c(S(=O)(=O)Nc2ccc(C(=O)NCCCN3CCCC3=O)cc2)c1 | 0.7% (inactive) |  |
| CCNc1cc(=O)n(C)c(=O)n1C | 0.1% (inactive) |  |
| Cc1ccc(N=Cc2cc(Cc3ccccc3Cl)cc([N+](=O)[O-])c2O)c(O)c1 | 64% (active) | 57.3% |
| Cc1ccc(-c2nc(C=Nc3ccccc3)c(O)o2)cc1 | -1.7% (inactive) |  |
| Cc1cccc2c1N(C(=O)c1ccco1)C(C)(C)c1ssc(=S)c1-2 | -4.4% (inactive) |  |
| COc1cc(OC)c(-c2c3cc(O)c(=O)cc-3oc3cc(O)c(O)cc23)cc1OC | 82.9% (active) |  |
| CC(=O)CSc1ccc(-c2nc3cc(C)c(C)cc3[nH]2)cn1 | 0.7% (inactive) |  |
| CCOc1ccc(C(=O)NC(=S)Nc2ccccn2)cc1[N+](=O)[O-] | -0.9% (inactive) |  |
| CCC(=O)Nc1ccc(-c2nnc(SCc3ccc(C(=O)Nc4nccs4)cc3)n2CC)cc1 | -0.6% (inactive) |  |
| CCCCCCc1cc2cc(-c3nnc(-c4cc(OC)c(OC)c(OC)c4)o3)c(=O)oc2cc1O | 73.7% (active) | 61.9% |
| COC(=O)Cn1c(C)c(/C=C/c2cc[n+](C)cc2)c2ccccc21 | 46.3% (inactive) |  |
| O=C(/C=C/c1ccco1)Nc1ccccn1 | 33.3% (inactive) |  |
| O=C1/C(=C/c2ccco2)SC(=S)N1C1CCS(=O)(=O)C1 (configuration not stated) | 39.9% (inactive) |  |
| Nn1cnnc1SCC(=O)Nc1ccc2c(c1)OCO2 | 0.5% (inactive) |  |
| Nc1nc(-c2ccco2)c(-c2ccco2)s1 | 1.2% (inactive) |  |
| NC(=S)N/N=C/c1cccc(O)c1O | 3.4% (inactive) |  |
| O=C1/C(=C/c2cccnc2)Sc2ccccc21 | 9.2% (inactive) |  |
